Source: PubChem BioAssay AID1063 (University of Pittsburgh Molecular Library Screening Center, 2008)
Several values for one entry are separate records, joined by “and”; a condition that tells them apart may be missing. Equal entries are not always repeated. About 18,000 (9%) of roughly 200,000 compounds were called active. No stated cut-off is given here; in the data, active means inhibition above about 50%; inactive means the rest. Shown is part of a subset that was picked to be rich in actives. Some compounds were tested as several samples or in several runs, with calls that do not always agree.

Assay: antileishmanial activity against promastigotes – primary screen (AID 1063);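 further: promastigotes grown with compound for 44 hours at 28 °C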
Details: Leishmania major promastigotes, resazurin fluorescence viability; at 10 µM; stronger effect = higher value
With `CC(C)Oc1ccc(CCc2nnc(SCC(=O)O)n2-c2ccccc2)cc1` the inhibition was -8.77% (inactive). With `COCCn1c(C)cc(C(=O)CSc2ncnc3sc4c(c23)CCC4)c1C` the inhibition was -5.34% (inactive). With `O=C(Nc1ccc(Sc2ccc(Br)cc2)cc1)c1ccco1` the inhibition was -2.45% (inactive). With `Cn1ncc2c(NNC(=O)Cc3cccc4ccccc34)ncnc21` the inhibition was 61.6% (active). In the case of `COc1ccc(Nc2ncc(F)c(N3CCOCC3)n2)cc1`, the inhibition is reported as 19.7% (inactive). With `CCCc1[nH]nc2c1C(C1CC=CCC1)C(C#N)=C(N)O2` (stereo not given) the inhibition was 66.6% (active). In the case of `C=CCn1c(-c2sc(-c3ccccc3)nc2C)n[nH]c1=S`, the inhibition is reported as -5.29% (inactive). With `O=C(COC(=O)CC1CC2CCC1C2)NC(=O)NC1CCCC1` (stereo not given) the inhibition was -2.24% (inactive). In the case of `CN1CCN(CCCCOc2ccccc2-c2ccccc2)CC1`, the inhibition is reported as 44.5% (inactive). In the case of `CCC(=O)NC(=S)Nc1ccc(NC(=O)c2ccco2)c(Cl)c1`, the inhibition is reported as -3.46% (inactive). With `NC(N)=N/N=C/c1ccc(OCc2ccc(Cl)cc2Cl)cc1` the inhibition was 101% (active). In the case of `O=C(CN1CCCCC1)Nc1ccccc1Cl`, the inhibition is reported as -0.98% (inactive). With `CCCCN(C)CCNC(=O)CSCc1ccc(C)cc1` the inhibition was 35.7% (inactive). With `Cc1ccc(-c2noc(CCC(N)=O)n2)cc1` the inhibition was -4.98% (inactive). With `Cc1c(CN2CCCCC2)c(O)n(CCO)c(=O)c1C#N` the inhibition was 3.34% (inactive). In the case of `CC(C)CNC(=O)/C=C/C(=O)O`, the inhibition is reported as 1.32% (inactive). With `CCS(=O)(=O)c1ccc(C(=O)NC)c(Cl)c1Cl` the inhibition was 2.32% (inactive). For `CCCCOc1ccc(C(=O)NN2CCN(C)CC2)cc1`, the inhibition was -6.12% (inactive). For `Cc1nnc(N/N=C/C2CC=CCC2)[nH]c1=O` (stereo not given), the inhibition was -5.21% (inactive). For `C/C(=N\N=C(N)N)c1ccc(Cl)cc1`, the inhibition was 98.8% (active). In the case of `CN(CCC1CCOCC1)Cc1cn[nH]c1-c1ccc(-c2ccccc2)cc1`, the inhibition is reported as 66.8% (active). In the case of `CCCCOc1ccc(N(CC(=O)NC(C)C)C(=O)CCC(=O)Nc2ccccn2)cc1`, the inhibition is reported as 0.57% (inactive). For `CN(C)CCCN(C(=O)COc1ccccc1)c1nc2c(Cl)cccc2s1`, the inhibition was 1.9% (inactive). In the case of `O=C(C1CCCO1)N(c1ccc(F)cc1)C1C=CS(=O)(=O)C1` (stereo not given), the inhibition is reported as -5.34% (inactive). In the case of `Cc1cc(NC(=O)/C=C/C(=O)N(CC(=O)NC2CCCC2)c2ccc(F)cc2)no1`, the inhibition is reported as 5.25% (inactive). With `COc1ccc(CCN(C)C(=O)C2CCCN(Cc3ccc(OC)c(OC)c3)C2)cc1OC` (stereo not given) the inhibition was -6.68% (inactive) and 55.5% (active). With `CC(=O)Nc1ccc(OCC(O)CN2CCN(c3ccccc3Cl)CC2)cc1` (stereo not given) the inhibition was -1.4% (inactive). For `O=C(CC12CC3CC(CC(C3)C1)C2)NCc1ccco1`, the inhibition was -4.33% (inactive). For `O=C(Oc1cccc(NC2=NS(=O)(=O)c3ccccc32)c1)c1ccncc1`, the inhibition was -2.71% (inactive). With `CCc1ccccc1NC(=O)/C(=C/c1ccccc1)c1ccccc1` the inhibition was 66% (active). In the case of `Cc1cc(OCCCC(=O)NCCN2C(=O)S/C(=C\c3cccnc3)C2=O)ccc1Cl`, the inhibition is reported as 42.1% (inactive). For `Cc1ccccc1-n1nc(SCC(=O)O)sc1=S`, the inhibition was -4.01% (inactive). In the case of `Cc1cccc2c1N(CCOc1ccccc1)C(=O)C2=O`, the inhibition is reported as 4.82% (inactive). For `COC(=O)C1=C(C(=O)OC)C(c2cc([N+](=O)[O-])ccc2O)c2sc(=O)[nH]c2S1` (stereo not given), the inhibition was -11.4% (inactive). In the case of `S=C(Cc1ccc(Cl)cc1)N1CCOCC1`, the inhibition is reported as 1.84% (inactive). With `COCCCn1c(CCC(=O)O)ccc1-c1ccc(F)cc1` the inhibition was 2.69% (inactive). With `Cc1c(NC(=O)C(C)OC(=O)c2cc3c4ccccc4n(C)c3s2)c(=O)n(-c2ccccc2)n1C` (stereo not given) the inhibition was 88.6% (active). For `COc1ccc(NC(=O)/C(Cl)=C(/Cl)S(=O)Cc2ccc(C)cc2)cn1` (stereo not given), the inhibition was 101% (active). With `CCC(C)NCC(=O)Nc1ccc([N+](=O)[O-])cc1C(=O)Nc1ccccc1F` (stereo not given) the inhibition was 11.7% (inactive). For `CCCN(C(=O)CSc1nnnn1C)c1c(N)n(Cc2ccccc2)c(=O)[nH]c1=O`, the inhibition was -5.81% (inactive). For `Cc1ccc(C(=O)N2CCN(S(=O)(=O)N3CCOCC3)CC2)cc1`, the inhibition was -2.24% (inactive). In the case of `CN1CCN(CC(=O)C23CC4CC(CC(C4)C2)C3)CC1`, the inhibition is reported as 88.5% (active). For `C=C(C)C1CC=C(C)/C(=N/NC(=O)CCCNc2cccc(C)c2)C1` (stereo not given), the inhibition was -1.55% (inactive). In the case of `COc1ccc(C(=O)CSc2nnnn2C)c(OC)c1`, the inhibition is reported as -1.53% (inactive). For `CC(OC(=O)c1ccccc1OCc1ccc(Cl)cc1)C(N)=O` (stereo not given), the inhibition was 10.8% (inactive). With `COC(=O)CNC(=O)c1ccc(OC2CCN(C(=O)C3CC3)CC2)cc1` the inhibition was -6.39% (inactive). In the case of `CCOc1ccc2nc(Cl)c(C3CC(c4ccccc4)=NN3C(=O)c3cccs3)cc2c1` (stereo not given), the inhibition is reported as 66.5% (active). With `CC1CC(C)CN(CCC(=O)Nc2ccc3c(c2)CCC3)C1` (stereo not given) the inhibition was 65.4% (active). In the case of `CCOC(=O)N1CCN(C(=O)c2ccccc2N(Cc2ccccc2)S(=O)(=O)c2ccc(OC)cc2)CC1`, the inhibition is reported as 43.4% (inactive). With `Cc1ccc(OCC(O)CN2CCN(CC(O)COc3ccc(C)cc3Cl)CC2)c(Cl)c1` (stereo not given) the inhibition was -0.86% (inactive). With `COC(=O)c1ccc(CSc2nncn2N)cc1` the inhibition was -3.29% (inactive). In the case of `COc1ccc2c(c1)CCC/C2=N\OC(=O)c1ccccc1F`, the inhibition is reported as -7.06% (inactive). In the case of `c1ccc(C2=Nc3cccc4cccc(c34)N2)cc1`, the inhibition is reported as 19.1% (inactive). In the case of `Cc1cccn2c(=O)c3cc(C#N)c(=NC(=O)c4cccnc4)n(CC4CCCO4)c3nc12` (stereo not given), the inhibition is reported as 16.8% (inactive). For `CC1CCN(C(=S)c2cccc(O)c2)CC1`, the inhibition was 0.69% (inactive). For `COc1ccc([N+](=O)[O-])cc1NC(=O)CC1SC(=Nc2cccc(C)c2C)N(/N=C(\C)c2ccc(C)cc2)C1=O` (stereo not given), the inhibition was 30.7% (inactive). With `CCCNC(=O)c1c(Cl)cnn1-c1ccc(C)cc1` the inhibition was 6.12% (inactive). For `O=C(Nc1cc(S(=O)(=O)N2CCOCC2)ccc1Cl)c1cc(=O)c2ccccc2o1`, the inhibition was 31.5% (inactive). With `NC(=O)COC(=O)c1cc(S(=O)(=O)N2CCN(c3ccccc3)CC2)ccc1Cl` the inhibition was -1.75% (inactive). With `CCOc1cc(/C=N/NC(=O)c2ccc(CSc3nncn3C)cc2)ccc1OCC(=O)N1CCOCC1` the inhibition was -1.61% (inactive).
